Shown are actives, neighbours in structure and some others; about 4.7% of the full set was active somewhere.
SKKanGAS inh: SKKanGAS growth inhibition; S. pyogenes SKKanGAS, kanamycin growth, BacTiter-Glo, 6 h; inhibition, % at 7.5 µM; 300,000 tested, 1.3% active; AID 1662;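 active = mean replicate score, as percent of positive control median, at least 50; inconclusive = mean below 50 but one replicate at or above 50; inactive = mean and every replicate below 50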;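 also: strain carries kanamycin resistance gene driven by streptokinase promoter and grows in 40 µg/ml kanamycin; loss of luminescence reflects streptokinase promoter inhibition or plain growth inhibition; 0% = median of DMSO wells and 100% = positive control at its reference dose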
tim23-1 inh: inhibits growth of tim23-1 mutant yeast; S. cerevisiae tim23-1 growth, BacTiter-Glo luminescence, 24 h; inhibition, % at 20 µM; 330,000 tested, 1.3% active; AID 463212;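 active = growth inhibition of the mutant yeast at or above 50%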;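 also: temperature-sensitive mutant grown at 25 °C; plate controls were DMSO-treated mutant yeast for no effect and medium wells lacking yeast for full effect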
ATG4B inhibitor: blocks human ATG4B protease cleavage of LC3 substrate; Q9Y4P1; ATG4B cleavage of LC3-PLA2, NBD-HPC fluorescence, 1 h; inhibition, % at 8.33 µM; 340,000 tested, 0.51% active; AID 504462; in the data active = inhibition above about 40%
Target sequence (Q9Y4P1 whole entry, looked up): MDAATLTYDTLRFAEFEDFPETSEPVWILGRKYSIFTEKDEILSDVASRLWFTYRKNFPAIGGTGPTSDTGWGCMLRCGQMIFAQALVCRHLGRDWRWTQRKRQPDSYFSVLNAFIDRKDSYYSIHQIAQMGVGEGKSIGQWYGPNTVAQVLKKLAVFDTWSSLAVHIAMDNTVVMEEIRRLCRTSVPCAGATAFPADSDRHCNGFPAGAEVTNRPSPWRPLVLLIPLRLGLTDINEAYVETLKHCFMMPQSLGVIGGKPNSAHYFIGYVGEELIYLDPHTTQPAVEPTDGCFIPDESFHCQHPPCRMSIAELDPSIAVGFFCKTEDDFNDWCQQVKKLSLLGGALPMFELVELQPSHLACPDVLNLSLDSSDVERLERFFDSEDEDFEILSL
TIM10 inh: inhibits growth of TIM10 yeast strain | inhibition, % at 10 µM | 330,000 tested, 1.4% active | S. cerevisiae TIM10 strain growth, BacTiter-Glo luminescence, 24 h | AID 463195;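 active = inhibition of 40% or more at the single tested concentration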;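 also: wild-type TIM10 isogenic control strain grown at permissive 25 °C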
PfHsp90 yeast 2: reduces growth (ATP signal) of yeast expressing P. falciparum Hsp90 | S. cerevisiae expressing PfHsp90, BacTiter-Glo ATP, 48 h; yeast lacking PDR1 and PDR3 efflux regulators | 310,000 tested, 0.32% active | inhibition, % at 9.4 µM;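 active = every replicate shows inhibition above about 80%, whatever the replicate mean, limit read from the data; inconclusive = mean inhibition reaches the set limit but some replicate falls short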;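 also: 0% = DMSO neutral controls and 100% = 20 µM radicicol positive controls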
tim10-1 inh: tim10-1 yeast growth inhibition | S. cerevisiae tim10-1 ts strain growth, BacTiter-Glo, 24 h | inhibition, % at 20 µM | 330,000 tested, 2.2% active | AID 463190;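 active = inhibition of at least 40%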;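 also: mutant grown at 25 °C; 0% = DMSO wells with yeast and 100% = wells holding no yeast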
* marks the source's active call; other numbers are inactive results; ? = inconclusive; . = no result given.

SMILES	SKKanGAS inh	tim23-1 inh	ATG4B inhibitor	TIM10 inh	PfHsp90 yeast 2	tim10-1 inh
O=C(c1cc(-c2cccnc2)nc2ccccc12)N1CCN(S(=O)(=O)c2cccs2)CC1	.	35	-11	11	13	14
O=C(NCc1ccccc1)C(=O)Nc1nc(C23CC4CC(CC(C4)C2)C3)cs1	102*	14	10	21	-2	12
CCCNC(=O)c1ccc2snnc2c1	-1	12	6	-4	28	4
CCOC(=O)c1cc(-c2ccc(OC(F)F)cc2)nc2c1c(=O)[nH]c(=O)n2C	100*	13	3	11	-15	19
O=[N+]([O-])c1cc(F)c2cccnc2c1O	40	-30	-3	-15	-53	4
C=C(C)COc1ccc(-c2nc(N)ncc2-c2ccc(Br)cc2)c(O)c1	96*	23	0	26	-63	-40
CCN(CC)c1ccc(C(=O)N2CCN(Cc3ccccc3)CC2)cc1	-8	26	-12	1	14	27
COc1ccc(Nc2ccc([N+](=O)[O-])cn2)cc1	3	19	-2	-4	14	4
CCc1ccc2oc(C(=O)N3CCN(c4ccc(OC)cc4)CC3)cc(=O)c2c1	6	21	-4	19	12	5
Nc1cc2c(cc1[N+](=O)[O-])-c1ccccc1C2=NO	.	.	0	.	128*	.
Cc1[nH]n(-c2ccccc2)c(=O)c1N=Nc1nccs1	94*	13	7	6	16	1
COc1ccc(-c2oc3ccccc3c(=O)c2OC(=O)c2ccc(C)cc2)cc1	-9	-9	4	-9	-5	-8
O=C1c2ccccc2C(=O)N1CCOc1ccccc1Cl	6	17	4	-8	-1	24
Cc1cccc(NC(=O)C(C)Oc2ccccc2C)n1 (stereo not given)	-1	16	-8	14	-18	13
C[C@H]1COc2c(C3(N)CC3)c(F)cc3c(=O)c(C(=O)O)cn1c23	66*	.	.	.	.	.
CC(=O)C1=C(C)NC(SCC(=O)c2ccc(Cl)c(Cl)c2)=C(C#N)C1c1ccco1 (stereo not given)	56*	29	-14	17	-6	16
CC1=C/C(=C/N(C)C)C(=O)O1	-8	16	-4	20	4	14
CCC(C)[C@H](NC(=O)Nc1cccc(Br)c1)C(=O)OC (stereo not given in full)	16	10	-3	-4	9	4
COc1ccc(N2CCN(C(=O)c3ccc(NS(=O)(=O)c4ccc(F)cc4)cc3)CC2)cc1	12	9	-21	-3	3	9
O=C(NCc1cccc(C(F)(F)F)c1)c1cccc(Cl)c1Cl	12	30	19	17	8	24
Cc1cccc2sc(NNC(=O)c3cc(=O)c4ccccc4o3)nc12	85*	25	6	-13	-33	6
N#Cc1ccc(Nc2nc(-c3ccc(O)cc3O)cs2)cc1C(F)(F)F	.	29	41*	-16	-72	-15
COc1ccc(NS(=O)(=O)c2ccc(O)c(NC(=O)c3cc4c(C)nn(-c5ccc(F)cc5)c4s3)c2)cc1	109*	3	34	23	-31	26
Cc1ccc(-c2cc(C(=O)N3CCN(c4ccccc4O)CC3)c3ccccc3n2)cc1	54*	2	4	12	-29	-4
CCOC(=O)C/C(N)=N/NC(=O)c1ccc(Cl)cc1Cl	-2	0	11	10	11	0
SMILES	SKKanGAS inh	tim23-1 inh	ATG4B inhibitor	TIM10 inh	PfHsp90 yeast 2	tim10-1 inh
Cc1ccc(-c2[nH]ncc2C(=O)c2cccc(F)c2)c(O)c1	-2	30	1	5	0	33
CCOC(=O)N1CCN(C(=O)c2cc(-c3ccc(F)cc3)[nH]c2C)CC1	1	11	-15	15	.	18
Cc1cccc(OCC(=O)NCC(=O)N/N=C/c2cc(Br)cc(Br)c2O)c1	61*	1	-4	29	-1	21
CCc1nnc(NC(=O)c2cccc(C(=O)Nc3nnc(CC)s3)n2)s1	99*	.	5	.	65	.
Cc1ccc(C(=O)Nc2ccc(N3CCOCC3)cc2)cc1	1	12	-5	6	17	-1
CCCn1c(=O)c(C(=O)NNS(=O)(=O)c2ccc(Cl)cc2)c(O)c2ccccc21	96*	27	4	3	-8	-9
CC(C)C(=O)NC(c1ccc(Cl)cc1Cl)c1ccc2cccnc2c1O (stereo not given)	81*	45	-1	-3	113*	-36
O=C(NCc1ccc2c(c1)OCO2)c1cccc(Cl)c1	4	10	5	-2	.	8
CC(C)(C)N(Cc1ccccc1)C(=O)COc1cccnc1[N+](=O)[O-]	52*	18	2	6	11	30
C#CCOCCOCCOCCNc1nc(N2CCN(C(=O)CCCCCCCCCCNC(=O)[C@H](CCCCN)n3cc(C[C@@H](C)CC)nn3)CC2)nc(N2CCN(C(=O)CCCCCCCCCCNC(=O)[C@@H]([C@H](C)O)n3cc(C)nn3)CC2)n1	.	49	53*	2	4	34
O=S1(=O)N=C(Nc2ccc(N3CCOCC3)c(Cl)c2)c2ccccc21	50*	-11	-9	14	28	2
Cc1nn(C)c(Cl)c1CN1CCCC(C(=O)Nc2ccc(-c3cscn3)cc2)C1 (stereo not given)	50*	9	1	6	-10	16
CC(=O)c1ccc(N2CCN(c3ccccc3O)CC2)c([N+](=O)[O-])c1	11	20	-2	7	-33	25
O=C(NC(=S)NC1CCCc2ccccc21)c1ccc(F)cc1 (stereo not given)	40	37	3	18	-4	35
Cc1noc(NS(=O)(=O)c2ccc(NC(=O)c3oc4ccc(Cl)cc4c3C)cc2)c1C	64*	5	7	6	-6	12
Cc1ccc2c(c1)nnn2C1CCN(S(=O)(=O)c2ccc(C(=O)N(C)C)cc2)CC1	-7	17	-17	-3	.	1
O=C(Nc1ccccc1N1CCOCC1)c1cc(-c2ccncc2)nc2ccccc12	4	31	-5	19	4	35
Cc1ccc2sc(NNC(=O)c3cc(=O)c4ccccc4o3)nc2c1C	86*	-13	14	-162	-51	-39
O=C(NCCC1=CCCCC1)c1ccc(Br)o1	2	13	-8	6	.	13
Cc1cc(/C=C2/SC(=O)NC2=O)c(C)n1-c1ccc(N2CCOCC2)cc1	90*	4	-7	8	-27	13
COc1cc(/C=C/C(=O)/C=C(O)/C=C/c2ccc(O)c(OC)c2)ccc1O	.	47	36	18	-13	28
COc1cc(OC)cc(-c2nc3ccccc3c(=O)o2)c1	-2	2	-3	1	1	6
CCOc1ccc(-c2csc(/C(C#N)=C\c3ccc(O)c([N+](=O)[O-])c3)n2)cc1	101*	17	9	20	-22	30
Cc1ccc(S(=O)(=O)N2CCOCC2)cc1C(=O)N1CCCCCC1	0	16	-5	2	0	10
COc1ccc(CCn2c(C3CCCCC3)nc3c(c(=O)c4ccccc4n3C)c2=O)cc1OC	16	25	24	16	9	-30
O=C(c1cc(-c2cccs2)nc2ccccc12)N1CCN(c2ccccc2O)CC1	68*	43	-9	15	-35	12
